High-throughput results from PubChem.
Pf Dd2 inh = blocks in vitro growth of P. falciparum Dd2 | actives 4.3% (n = 120,000) | P. falciparum Dd2 growth, SYBR Green, 72 h | Potency, µM (doses to about 28.9 µM), inactives show at the top dose activity, negative = inhibition, most hits filed as inhibitors; active means well fitted inhibition curve with a large enough effect;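 further: plate controls were DMSO vehicle for no effect and reference drug for full effect; nearly all actives have a fitted effect of over 65% in size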
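Infected erythrocytes (Dd2, 0.3% parasitemia, 2.5% hematocrit final) are added to compound in RPMI-1640/Albumax II medium, grown 72 h at 37C in low oxygen, then lysed with saponin/Triton-X containing SYBR Green and read by fluorescence.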
* marks the source's active call; other numbers are inactive results; i = inactive; [ ] = dose if it differs, or a comment. The full list was thinned out, with hits kept by preference. Potency means the concentration at half of the fitted maximal effect.

SMILES	Pf Dd2 inh
COc1ccc(OCc2nc(C(=O)N3CCCC(C(C)(C)O)C3)co2)cc1 (configuration not stated)	-4.4%
CC1=C[C@@H](CNC(=O)Cn2cnnn2)[C@H](C(C)C)C[C@H]1Cc1nc2ccccc2[nH]1	i
Cc1cc2nc3n(c(=O)c2n1CC(=O)Nc1cccc(Br)c1)CCCCC3	i
O=C(Cn1c(=O)n(-c2ccccc2)c(=O)c2ccc(C(=O)NCc3ccc4c(c3)OCO4)cc21)Nc1ccc(Br)cc1F	8.91µM*
Cc1cnc(CC2CCCN(C(=O)COc3ccccc3)C2)n1Cc1ccc(F)cc1 (configuration not stated)	-23.1%
CCc1ccc(C2=C(C)C(N3CCC(C(=O)NCc4ccccc4)CC3)=NS2(=O)=O)cc1	3.3%
COCC1CN(C2CCC2)CC12CCN(C(=O)c1ccc(OC)c(F)c1)CC2 (configuration not stated)	5.01µM*
Cc1ccc(S(=O)(=O)Nc2ccc(C)n(CC(=O)NC(C)c3ccccc3)c2=O)cc1 (configuration not stated)	-4.1%
Oc1ccc(CCC2CCCCN2Cc2nc(Cc3cccc(F)c3)no2)cc1 (configuration not stated)	5.01µM*
COc1ccc(Cl)cc1-c1ccc2c(c1)C(=O)N1CCN(C(=O)C3CC3)C[C@@H]1C(=O)N2	12.6µM*
O=C(CCS(=O)(=O)c1cc(Br)cc2c1N(C(=O)C1CC1)CC2)NCc1ccc(Cl)cc1	6.31µM*
COC[C@@H]1CCCN1Cc1cn(Cc2ccccc2)nc1-c1cc2ccccc2o1	i
COc1ccc(-c2nc3cc(C)ccn3c2NC(=O)c2ccc(C)c(C)c2)cc1	-7.0%
Cc1nc([C@@H]2CN(C(=O)CCc3c(C)n[nH]c3C)C[C@H]2C(N)=O)n[nH]1	20.2%
Cc1cccc(OCCc2noc(C3CCCN(C(=O)C(C)C)C3)n2)c1 (configuration not stated)	-27.4%
CO[C@H]1C(=O)N(C2CCN(C(=O)c3cnc(C)cn3)CC2)[C@H]1c1ccncc1	1.1%
O=C(c1ccccn1)N1CCC(c2n[nH]c(=O)n2Cc2ccc(F)cc2)CC1	36.6%
CC(C)CCCC1CN(C(=O)CCN2CCCCCC2=O)CCO1 (configuration not stated)	-5.7%
O=C1CC2(CCN([S+](=O)([O-])c3cccc(C(F)(F)F)c3)CC2)Oc2cc(Cl)ccc21	i
COCCN1C(=O)CSC12CCN(C(=O)Nc1cccc(Cl)c1Cl)CC2	i
Cc1noc([C@@H](C)NC(=O)c2cc(C)n(C)n2)c1C(=O)O	8.5%[44.1 µM]
CC(=O)N1CCC(C(=O)N2CCN(Cc3ccccc3)CC(O)C2)CC1 (configuration not stated)	6.2%
CCOc1ccccc1NC(=O)c1c(NC(=O)c2ccncc2)sc2c1CCC(C(C)(C)C)C2 (configuration not stated)	22.3%
CCc1nc(-c2c3n(c(=O)n(CC(=O)Nc4cccc(C)c4)c2=O)CCCCC3)no1	-5.7%
Cc1ccc(CNC(=O)c2ccc3c(c2)N(Cc2ccccc2)C(=O)c2ccccc2S3(=O)=O)cc1	-43.9%
SMILES	Pf Dd2 inh
CCOc1ccc2c(c1)c(=O)c(S(=O)(=O)c1ccc(Cl)cc1)cn2Cc1ccccc1C	12.6µM*
CC(C)(C)OC(=O)N1CCC(c2c(C(=O)N3CCN(Cc4ccccc4)CC3)cnn2-c2ccc(Cl)cc2)CC1	11.2µM*
Cc1noc(C)c1C(=O)N1CC[C@H](N2CCN(C)CC2)[C@H](CCC(=O)O)C1	-14.2%
CNC(=O)[C@@H](c1ccccc1OC)N1CCC[C@H]1C(=O)N1CCOCC1	1.4%[44.1 µM]
CCOc1cc(C(=O)N2CCC(Cc3nc(-c4ccc(F)cc4)no3)CC2)cc(OCC)c1OCC	-12.6%
CNC(=O)N1CCC(C2CCN(Cc3ccc(OC)cc3)C2)CC1 (configuration not stated)	-4.3%
CN1CCCC1c1nc(C2CNC2)no1 (configuration not stated)	7.9%
CC[C@@H]1[C@@H](NC(=O)c2[nH]nc(N)c2-c2ccccc2)[C@@H]2CCO[C@H]12	-5.3%
O=C(CSc1nc2c([nH]c3ccccc32)c(=O)n1-c1ccccc1)Nc1ccccc1C(F)(F)F	27.7%
Cc1ccc(NC(=O)N2C[C@@H](F)C[C@H]2C(=O)N2CCCCC2)cc1	i
COc1ccc(C(=O)N2CCCC(c3nc(-c4cccnc4)no3)CCNC(=O)CC2)cc1 (configuration not stated)	-26.9%
NC(=O)c1cc2c(nc1CC1CC(=O)N(c3ccccc3)C1)CCC2 (configuration not stated)	0.0%
COCCCNC(=O)C1CCN(c2nn3cc(-c4ccc(F)cc4)nc3s2)CC1	-4.2%
COc1cc(OC)c(NC(=O)N2CCc3cc(OC)c(OC)cc3C2CC(=O)O)cc1Cl (configuration not stated)	9.3%
O=C(NCCc1ccc(Cl)cc1)C1CCCN(c2nc3ncccc3o2)C1 (configuration not stated)	-11.8%
CCc1cc(C(=O)NCc2ccc(F)cc2)no1	8.4%
COC(=O)[C@H](NC(=O)[C@@H]1C[C@H](NC(=O)Nc2cccc(SC)c2)CN1C(=O)CSC)C(C)C	-9.2%
CN(C)C(=O)c1cccnc1OC1CCN(S(=O)(=O)Cc2cccc(Cl)c2)C1 (configuration not stated)	17.0%
CCOC(=O)C1CCCN(C(=O)C2CCN(c3nnc(C)c4c(C)n(-c5ccccc5)nc34)CC2)C1 (configuration not stated)	10µM*
COc1ccccc1OCCNC(=O)CCC[C@H]1NC[C@@H]2C[C@H]1CN(Cc1ccccc1)C2	-31.0%
COc1ccc(S(=O)(=O)c2c(O)c3ccc(C(=O)NCc4ccc(Cl)cc4)cc3[nH]c2=O)cc1	-3.5%
CC(C)c1ccc(NC(=O)C2CCN(C(=O)c3ncn4c3COC(c3ccccc3)C4)CC2)cc1 (configuration not stated)	i
Cc1cccc(NC(=O)N2CCC(CCNC(=O)Cc3cccc(F)c3)CC2)c1	i
C=Cc1ccc(CSc2nc(-c3ccc(Cl)cc3)nc3c2Cc2c(CO)cnc(C)c2O3)cc1	11.2µM*
COc1ccc(-c2noc(CC3CCN(C(=O)c4ccc5c(c4)OCO5)CC3)n2)cc1	11.2µM*
SMILES	Pf Dd2 inh
CCS(=O)(=O)N1CCN(C2CCN(CCC(C)C)C2=O)CC1 (configuration not stated)	-19.9%
COc1ccc(NC(=O)c2cc(C3CC3)nc3c2c(C)nn3-c2ccccc2)cc1OC	13.0%
Cc1ccc(NC(=O)CN2C(=O)C(c3ccccc3)=NC23CCCC3)c(C)c1	1.4%
NC(=O)C1CCN(C(=O)C[C@@H]2CCNC[C@@H]2Cc2cc(COc3ccccc3)on2)CC1	11.7%
CC(C)(C)c1nc(N2CCOCC2)ncc1C(=O)O	59.1%
COc1cccc(-c2cc(C(=O)Nc3cc(OC)c(OC)c(OC)c3)on2)c1	-12.8%[0.594 µM]
COc1ccc(-c2nc(C)nc3c2CCN(CC2CC2)CC3)cc1	i
CCOc1ccc(C(=O)N2CCN(C(=O)c3nnn4c3COC(c3ccccc3)C4)CC2)cc1 (configuration not stated)	i
CC(C)(C)n1nnnc1C1CC2(CCOCC2)C(=O)N1CCc1c[nH]c2ccccc12 (configuration not stated)	-23.4%
Cc1cccc(-c2nn3c(=O)cc(CN4CCN(S(=O)(=O)c5ccc(Cl)cc5)CC4)nc3s2)c1	8.91µM*
COc1ccc(-c2ccc3c(c2)C(=O)N2CC[C@H](NS(=O)(=O)c4cccs4)[C@H]2C(=O)N3)cc1	11.2µM*
